# Measured values published in PubChem BioAssay (Tox21).
# Records with an inconclusive call do not appear. A number with no mark means an inactive call. The call rests on the fitted dose curve; in most records, active means well fitted cell-killing curve with a large enough effect in the repeat runs; inconclusive means weak or mixed curves, or effect the other way; inactive means flat fitted curve, though single readings scatter.
# Assay: qHTS RealTime-Glo MT Cell Viability Assay in HepG2 cells - 40 hour (AID 1224870); further: nearly all actives have a fitted effect of over 50% in size
# Details: RealTime-Glo luminescence; series mostly up to 76.8 µM; activity change, negative = cytotoxic: at the top concentration
# Text: National Center for Advancing Translational Sciences [NCATS]
# NIH Chemical Genomics Center [NCGC]
# U.S. Environmental Protection Agency [EPA]
# National Institutes of Environmental Health Sciences [NIEHS]
# National Toxicology Program [NTP]
# U.S. Food and Drug Administration [FDA]
# Measure of cell viability is critical in the cell-base assay. Analysis of cell viability is necessary for the characterization of cell responses to cytotoxic drugs and environmental stress. A RealTime-Glo MT Cell Viability Assay to monitor cell viability in real time of continues cell culture during 40 hours of compound treatment was used to screen Tox21 10K library compounds in HepG2 cells. The RealTime-Glo MT Cell Viability Assay is a nonlytic, homogeneous, bioluminescent method to measure cell viability in real time using a simple, plate-based method. The assay involves adding NanoLuc luciferase and a cell-permeant prosubstrate to cells in culture. Viable cells reduce the proprietary prosubstrate to generate a substrate for NanoLuc luciferase. This substrate diffuses from cells into the surrounding culture medium, where it is rapidly used by the NanoLuc Enzyme to produce a luminescent signal. The signal correlates with the number of viable cells, making the assay well suited for cytotoxicity studies.
# Tox21 Assay Protocol Summary:
# The mixture of HepG2 cell suspension and reagents were dispensed at 600cells/6 ul/well in 1536-well tissue culture treated black solid bottom plates using a Multidrop dispenser. After the assay plates were incubated at a 37 C/5% CO2 incubator for 5 hours, 23 nL of compounds dissolved in DMSO, positive and negative controls was transferred to the assay plate by a pintool work station. The plates were incubated at 37 C for 40 hours. The luminescence intensity were measured at 0h, 8h, 16h, 24h, 32h and 40h time points using ViewLux plate reader during compound treatment.
# On the % scale 0 is the no-effect control and ±100 the full control effect.
row,SMILES,"activity change, negative = cytotoxic"
1,CC(CC(C#N)(c1ccccc1)C(C)C)N(C)C (stereo not given),0.544% [at 35.3 µM]
2,CCc1cnc(C(=O)O)c(C(=O)O)c1,-0.967%
3,Cc1c(Nc2ncccc2C(=O)O)cccc1C(F)(F)F,2.04% [at 35.3 µM]
4,O=C1OC(=O)C2CC=CCC12 (stereo not given),-0.534%
5,CC(C)(C)c1ccc(CCC=O)cc1,3.63%
6,NC(=O)c1cc[n+](CC2=C(C(=O)[O-])N3C(=O)[C@@H](NC(=O)Cc4cccs4)[C@H]3SC2)cc1,-2.15% [at 35.3 µM]
7,CC(=O)Nc1ccccc1O,1.46%
8,CC/C=C/CCO,-0.94%
9,COC=O,0.3% [at 6.97 µM]
10,CCCCOC(=O)CC#N,-2.93%
11,CCCC1CCCC(=O)O1 (stereo not given),3.31%
12,O=[N+]([O-])c1ccc(Cl)cc1Cl,0.545%
13,C[C@]12CCC(=O)C=C1[C@@H]1C[C@@H]1[C@H]1[C@@H]3[C@@H]4C[C@@H]4[C@@]4(CCC(=O)O4)[C@@]3(C)CC[C@@H]12,-8.41% [at 35.3 µM]
14,CCCCCCCCCCCCN1CCOCC1,-1.79%
15,O=S(=O)(O)c1cc(Cl)c(Cl)cc1Cl,0%
16,C=CC(C)CCC=C(C)C (stereo not given),0.461%
17,CCCC(=O)OCCC(C)C,-0.926%
18,Cc1c(Cl)cccc1Nc1ccccc1C(=O)O,-0.199% [at 35.3 µM]
19,C=C[Si]1(C)O[Si](C)(C=C)O[Si](C)(C=C)O[Si](C)(C=C)O1 (stereo not given),-4.27%
20,C=C(C)C(=O)OCCCCCCCCCCOC(=O)C(=C)C,-7.38%

row,SMILES,"activity change, negative = cytotoxic"
1,CC(=O)OCC(=O)[C@@]1(O)CC[C@H]2[C@@H]3CCC4=CC(=O)C=C[C@]4(C)[C@@]3(F)[C@@H](O)C[C@@]21C,-4.43% [at 35.3 µM]
2,C=CC(C)(O)CC/C=C(/C)CCC=C(C)C (stereo not given),1.07%
3,CC(CCl)OC(C)CCl (stereo not given),2.07%
4,CC(C)CC(C)(C)C,0.786%
5,O=C(Cl)c1cc(Cl)cc(Cl)c1,3.53%
6,O=C(O)CCc1nc2ccccc2[nH]1,3.53% [at 35.3 µM]
7,CCCCCCOC(=O)c1ccccc1,-4.29%
8,CCCCCCCCCCCCSC#N,0.975%
9,CC(CN=Cc1ccccc1O)N=Cc1ccccc1O (stereo not given),-0.109%
10,Nc1ccc(F)cc1F,3.5%
11,OCCCO,1.58%
12,O=C(NC1CCN(CCc2c[nH]c3ccccc23)CC1)c1ccccc1,-2.63% [at 35.3 µM]
13,O=C(O)c1cc(C(=O)O)c(C(=O)O)cc1C(=O)O,-0.618%
14,CC[C@H](NC(C)C)[C@H](O)c1ccc(O)c2[nH]c(=O)ccc12,1.26% [at 35.3 µM]
15,CCc1c(C)[nH]c2c1C(=O)C(CN1CCOCC1)CC2 (stereo not given),-1.19% [at 35.3 µM]
16,Clc1cc(Cl)c2c(c1)N=C1CCCCCN1C2,-2.08% [at 35.3 µM]
17,CCCCCC1CCC(=O)O1 (stereo not given),0.273%
18,CO[C@@H]1COCC[C@@H]1N[C@@H]1CC[C@@](C(=O)N2CCc3ncc(C(F)(F)F)cc3C2)(C(C)C)C1,4.94%
19,FC(F)(Cl)C(F)(Cl)Cl,0.137%
20,O=C(N[C@@H](Cc1ccccc1)[C@@H](O)C(=O)N1C[C@@H](O)[C@@H](O)C1)c1cc2cc(Cl)ccc2[nH]1,-1.63%
